{
  "source": "PubChem BioAssay (Tox21)",
  "note": "A number with no mark means an inactive call. Calls of active or inactive are those of the source. The call rests on the fitted dose curve. On the % scale 0 is the no-effect control and ±100 the full control effect.",
  "data": [
    {"biological_target": "Muscarinic acetylcholine receptor M1 (Homo sapiens) (UniProt P11229)", "sequence (P11229 whole entry, looked up)": "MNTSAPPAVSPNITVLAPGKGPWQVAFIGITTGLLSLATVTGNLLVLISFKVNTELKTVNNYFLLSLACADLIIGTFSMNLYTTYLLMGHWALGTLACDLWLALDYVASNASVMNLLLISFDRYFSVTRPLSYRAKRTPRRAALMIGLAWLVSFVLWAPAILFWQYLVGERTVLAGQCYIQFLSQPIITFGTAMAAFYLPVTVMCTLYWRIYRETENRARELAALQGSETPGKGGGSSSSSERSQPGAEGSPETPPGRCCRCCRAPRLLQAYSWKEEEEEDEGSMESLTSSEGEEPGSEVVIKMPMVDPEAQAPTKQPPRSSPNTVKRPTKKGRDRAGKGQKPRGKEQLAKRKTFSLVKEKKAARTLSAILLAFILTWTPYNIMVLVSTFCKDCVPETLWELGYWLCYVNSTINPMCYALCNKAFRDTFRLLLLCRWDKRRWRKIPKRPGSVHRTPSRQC", "experiment": "Cholinergic receptor muscarinic 1 (CHRM1) small molecule agonists, cell-based qHTS assay (AID 1963589); further: nearly all actives have a fitted effect of over 35% in size", "conditions": "CHRM1-CHO cells, agonist mode, calcium flux fluorescence; series mostly up to 76.8 µM; activation: at the top concentration", "description": "National Center for Advancing Translational Sciences [NCATS]\nDivision of Preclinical Innovation [DPI]\nU.S. Environmental Protection Agency [EPA]\nNational Institutes of Environmental Health Sciences [NIEHS]\nNational Toxicology Program [NTP]\nU.S. Food and Drug Administration [FDA]\nThe CHRM1 is a muscarinic receptor. This receptor plays a crucial role in learning and memory processes and has long been identified as a promising therapeutic target for the improvement of cognitive decline in Alzheimer's disease (AD). The CHRM1-CHO cell line stably expressing human muscarinic acetylcholine receptor M1 (CHRM1) can be used for screening agonists and antagonists of interactions between CHRM1 and its ligands. The CHRM1-CHO Calcium Flux Assay is a homogeneous fluorescence-based assay for detecting the intracellular calcium level using FDSS kinetic plate reader system.\nCHRM1-CHO cells were dispensed at 1000 cells/3uL/well in 1536-well black-clear bottom plates using a Multidrop Dispenser. After the assay plates were incubated at a 37 C/5% CO2 incubator for 18 h, 3 uL of Dye Loading Buffer was transferred to the assay plate by a Flying Reagent Dispenser. The assay plates were incubated at 37 C for 1h. For agonist mode, 23 nL of compounds dissolved in DMSO, positive controls or DMSO only was transferred to the assay plate by a pin tool. […] Each test compound was measured at 15 concentrations in three independent runs.", "values": [
      {"smiles": "O=S(=O)(O)OOS(=O)(=O)O", "Potency": "inactive"},
      {"smiles": "CCC(=O)O[C@H]1CC[C@H]2[C@@H]3CCC4=CC(=O)CC[C@]4(C)[C@H]3CC[C@]12C", "Potency": "inactive"},
      {"smiles": "O=C(O)Cc1ccccc1", "Potency": "inactive"},
      {"smiles": "O=NN1CCCCCC1", "activation": "0.2%"},
      {"smiles": "CC(=NC#N)N(C)Cc1ccc(Cl)nc1", "activation": "-0.751%"},
      {"smiles": "ClCc1ccccc1CCl", "activation": "-0.219%"},
      {"smiles": "N#CCC#N", "activation": "0.587%"},
      {"smiles": "COC(=O)Cc1ccccc1", "activation": "0.0732%"},
      {"smiles": "N#CCc1ccccc1", "activation": "0.449%"},
      {"smiles": "Cc1ccc(N)cc1N", "Potency": "inactive"},
      {"smiles": "O=C(CCl)c1ccccc1", "Potency": "inactive"},
      {"smiles": "O=C(NC(=O)c1ccccc1Cl)Nc1ccc(OC(F)(F)F)cc1", "activation": "-0.0206%"},
      {"smiles": "CC1C=[C-]C=C1.[C-]#[O+].[C-]#[O+].[C-]#[O+].[Mn]", "Potency": "inactive"},
      {"smiles": "c1ccc2c(c1)-c1cccc3cccc-2c13", "Potency": "inactive"},
      {"smiles": "CCNc1nc(Cl)nc(NCC)n1", "Potency": "inactive"},
      {"smiles": "CCN(CCO)CCO", "activation": "-0.0664%"},
      {"smiles": "CCCCCCI", "activation": "3.14%"},
      {"smiles": "CCCCC#N", "activation": "6.75%"},
      {"smiles": "CCOP(=O)(CN(CCO)CCO)OCC", "activation": "-0.0749%"},
      {"smiles": "Cl/C=C\\C[N+]12CN3CN(CN(C3)C1)C2", "activation": "0.0752%"},
      {"smiles": "Cn1cc[n+](C)c1", "note": "(tested in a mixture with another compound)", "activation": "0.032%"},
      {"smiles": "CCOP(=S)(OCC)SCSC(C)(C)C", "Potency": "inactive"},
      {"smiles": "O=C(O)COc1ccc(Cl)cc1Cl", "Potency": "inactive"},
      {"smiles": "COc1cccc(C=O)c1", "activation": "0.088%"},
      {"smiles": "c1ccc(CN2CCNCC2)cc1", "activation": "0.457% [at 200 µM]"},
      {"smiles": "CSc1nc(NC(C)C)nc(NC(C)C)n1", "Potency": "inactive"},
      {"smiles": "CCCCCCCCCCCCCCCl", "activation": "-0.479%"},
      {"smiles": "C=CC(=O)OC(C)(C)C", "activation": "0.393%"},
      {"smiles": "N#CCCCl", "Potency": "inactive"},
      {"smiles": "CCOC(=O)C1(c2ccccc2)CCN(CCC(C#N)(c2ccccc2)c2ccccc2)CC1", "activation": "-0.463% [at 35.3 µM]"},
      {"smiles": "Nc1ccc2ccccc2c1", "Potency": "inactive"},
      {"smiles": "Cc1cc(Cl)ccc1OCC(=O)O", "Potency": "inactive"},
      {"smiles": "O=C(O)c1ccc(=O)[nH]c1", "activation": "0.133% [at 35.3 µM]"},
      {"smiles": "Cl/C=C/Cl", "Potency": "inactive"},
      {"smiles": "Brc1ccc(Oc2ccccc2)cc1", "Potency": "inactive"},
      {"smiles": "Nc1ncn[nH]1", "Potency": "inactive"},
      {"smiles": "CCOC(=O)CP(=O)(OCC)OCC", "activation": "-0.0495%"},
      {"smiles": "Nc1ccc(N=Nc2ccc(-c3ccc(N=Nc4c(S(=O)(=O)O)cc5cc(S(=O)(=O)O)c(N=Nc6ccccc6)c(O)c5c4N)cc3)cc2)c(N)c1", "activation": "-1.56% [at 35.3 µM]"},
      {"smiles": "Oc1ccc(C(c2ccc(O)cc2)(C(F)(F)F)C(F)(F)F)cc1", "Potency": "inactive"},
      {"smiles": "O=S(=O)(O)C(F)(F)C(F)(F)C(F)(F)C(F)(F)C(F)(F)C(F)(F)C(F)(F)C(F)(F)F", "Potency": "inactive"}
    ]}
  ]
}
